For 36 compounds, Potency, activity change, negative = inhibition and viability results are on record in PubChem BioAssay (NCATS).

In assay [1] the target is Aldehyde dehydrogenase, mitochondrial (Homo sapiens) (UniProt P05091). Description: qHTS for Inhibitors of the Aldehyde Dehydrogenase Family (ALDH2) Primary screen (AID 2061308).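 Note: plate controls were vehicle for no effect and reference inhibitor for full effect; nearly all actives have a fitted effect of over 55% in size.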 Background: qHTS replaces the single test concentration by a dilution series.
The target in assay [2] is Retinaldehyde dehydrogenase 3 (Homo sapiens) (UniProt P47895). In words: qHTS for Inhibitors of the Aldehyde Dehydrogenase Family (ALDH1A3) Primary screen (AID 2061315).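 Note: plate controls were DMSO vehicle for no effect and reference inhibitor for full effect.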
Assay [3] can be described thus: BET inhibitor-based combinations targeting novel dependencies in MECOM-rearranged (r) AML: SET-2 cell line (AID 2202231).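 For viability: plate controls were DMSO treated cells for no effect and wells without cells for full effect.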 Note: nearly all actives have a fitted effect of over 35% in size. Note: potency is the fitted concentration of half-maximal effect. Conditions: SET-2 AML cells viability, CellTiter-Glo luminescence, 48 h; viability: stronger effect = lower value, concentration not given here. Summed up:
(§1)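 Each compound was tested at eleven concentrations on cells seeded at 500/well. After two days' incubation, ATP-based luminescence reported viability; responses relative to DMSO and blank wells yielded AUC and cell-line-centred Z-AUC.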

Assay [4] in a line: BET inhibitor-based combinations targeting novel dependencies in MECOM-rearranged (r) AML: OCI-AML3 cell line (AID 2202232).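 Note: series mostly up to about 46 µM; plate controls were DMSO vehicle wells for no effect and wells without cells for full effect; nearly all actives have a fitted effect of over 35% in size.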 Conditions: Potency: OCI-AML3 viability. Summed up: as §1
A short description of assay [5]: BET inhibitor-based combinations targeting novel dependencies in MECOM-rearranged (r) AML: HNT-34 cell line (AID 2202234). Note: nearly all actives have a fitted effect of over 35% in size. Note: potency is the fitted concentration of half-maximal effect. Summed up:
(§2)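 First, 500 cells per well were seeded; next, drugs were pinned as 11-point doses; then plates sat 48 hr in the incubator; finally CellTiter-Glo was added and luminescence read, with AUC and Z-AUC computed.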

Assay [6] can be described thus: BET inhibitor-based combinations targeting novel dependencies in MECOM-rearranged (r) AML: AML-191 cell line (AID 2202236;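 note: plate controls were vehicle wells for no effect and wells without cells for full effect; nearly all actives have a fitted effect of over 35% in size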). The procedure, abridged:
as §1

The nature of assay [7]: BET inhibitor-based combinations targeting novel dependencies in MECOM-rearranged (r) AML: AML-194 cell line (AID 2202237;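 note: plate controls were vehicle wells for no effect and wells without cells for full effect; nearly all actives have a fitted effect of over 40% in size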). The procedure, abridged: as §1
A short description of assay [8]: BET inhibitor-based combinations targeting novel dependencies in MECOM-rearranged (r) AML: UCSD-AML1 cell line (AID 2202235). Note: nearly all actives have a fitted effect of over 40% in size. Note: potency is the fitted concentration of half-maximal effect. The procedure, abridged:
as §2

Assay [9] can be described thus: BET inhibitor-based combinations targeting novel dependencies in MECOM-rearranged (r) AML: MV-4-11 cell line (AID 2202233). Note: potency is the fitted concentration of half-maximal effect; nearly all actives have a fitted effect of over 45% in size. The procedure, abridged: as §2

Inconclusive results are not listed. Values without a mark were called inactive. The source made the active and inactive calls. Calls come from the whole dose curve; as a rule, active = well fitted curve in the direction sought with a large enough effect; inconclusive = small, poorly fitted or top-dose-only effect, or another doubt; inactive = no such curve, though single readings can be large; an effect the other way counts as inactive or inconclusive.

On to `O=C1[C@H](O[C@@H]2O[C@H](CO)[C@@H](O)[C@H](O)[C@H]2O)Oc2ccccc2N1O`, for which the Potency result in [1] and in [2] was “inactive” each time.

Take `COC1CC(=O)C23C(=O)NC(CC(C)C)C2C(C)C(C)=CC3/C=C(\C)CCC(O)C1O` (stereo unspecified): the Potency entry in [1] and in [2] was “inactive” each time.

`COC(=O)C1=COC(O[C@@H]2O[C@H](CO)[C@@H](O)[C@H](O)[C@H]2O)[C@H]2[C@@H]1[C@H](OC(=O)CCc1ccc(O)cc1)C[C@]2(C)O` (stereo partly specified): the Potency result in assay [1] and in [2] was “inactive” in each case.

For `C=CC1(C)CC(OC(=O)C(=C)C(O)COC(C)=O)C(C(=C)C(=O)OC)C(O)C1C(=C)CO` (stereo unspecified), the Potency entry in assay [1] and in [2] was “inactive” each time.

`O=C(/C=C/c1ccc(O)cc1)OCC1OC(O)C(OC2OC(CO)C(O)C(O)C2O)C(O)C1O` (stereo unspecified): the Potency entry in assay [1] and in assay [2] was “inactive” in each case.

For `C[C@@H]1O[C@@H](O[C@H]2[C@H](O)[C@@H](O)[C@H](OC[C@H]3O[C@@H](OC(=O)[C@]45CCC(C)(C)C[C@H]4C4=CCC6[C@@]7(C)C[C@@H](O)[C@H](O)[C@@](C)(CO)C7[C@H](O)C[C@@]6(C)[C@]4(C)CC5)[C@H](O)[C@@H](O)[C@@H]3O)O[C@@H]2CO)[C@H](O)[C@H](O)[C@H]1O` (stereo partly specified), the Potency result in [1] and in assay [2] was “inactive” each time.

For `CC(C)C1CCC(CO)=CC1/C=C(\CO)C(=O)OCC1(O)CCC(C(C)C)C2C=C(C(=O)O)COC(=O)C21` (stereo unspecified), the Potency result in assay [1] and in assay [2] was “inactive” in each case.

In the case of `CC1CCCCCCCc2cc(O)cc(O)c2C(=O)O1` (stereo unspecified), the Potency result in assay [1] and in [2] was “inactive” in each case.

As for `CC1(C(=O)O)CCCC2(C)C3CC4C5CC3(CCC12)CC45C` (stereo unspecified), the Potency entry in assay [1] and in assay [2] was “inactive” in each case.

Turning to `COc1cc(F)c(C(C)C)cc1-c1ccc(C(F)(F)F)cc1CN1C(=O)OC(c2cc(C(F)(F)F)cc(C(F)(F)F)c2)C1C` (stereo unspecified), the Potency result in [1] and in assay [2] was “inactive” throughout.

As for `CC(O)(CC(=O)O)CC(=O)OCc1ccc(O[C@@H]2O[C@H](CO)[C@@H](O)[C@H](O)[C@H]2O)cc1` (stereo partly specified), the Potency entry in [1] and in assay [2] was “inactive” each time.

In the case of `CC(=O)O[C@H]1CC2C(COC(=O)CC(C)C)=CO[C@@H](OC(=O)CC(C)C)C2[C@]12CO2` (stereo partly specified), the Potency entry in assay [1] and in assay [2] was “inactive” each time.

For the compound `C[C@@H](Oc1cc(-n2cnc3ccc(OC4CCN(C)CC4)cc32)sc1C(N)=O)c1ccccc1C(F)(F)F`, the Potency result in assay [1] and in assay [2] was “inactive” in each case.

For `O=C(O)Cc1cn([C@@H]2OC[C@@H](O[C@@H]3O[C@H](CO)[C@@H](O)[C@H](O)[C@H]3O)[C@H](O)[C@H]2O[C@@H]2O[C@H](CO)[C@@H](O)[C@H](O)[C@H]2O)c2ccccc12`, the Potency result in assay [1] and in [2] was “inactive” throughout.

Consider `Cc1cnc(NC(=O)Nc2cc(Br)c(C)cc2OCC2CNCCO2)cn1` (stereo unspecified), for which the Potency entry in assay [1] and in assay [2] was “inactive” throughout.

Regarding `CC(=O)OC[C@@]12[C@H](O)C[C@@H](C)[C@]3(C[C@@H](c4ccoc4)OC3=O)[C@H]1C[C@H](O)C[C@]21CO1`, the Potency entry in assay [1] and in assay [2] was “inactive” in each case.

Turning to `COc1cc2occc2c(O[C@@H]2O[C@H](CO)[C@@H](O)[C@H](O)[C@H]2O)c1CCC(=O)O`, the Potency result in assay [1] and in assay [2] was “inactive” in each case.

Turning to `O=C(NCCCc1ccccc1)c1cccc(-c2cc(O)c3ncccc3c2)c1`, the Potency entry in assay [1] and in [2] was “inactive” each time.

In the case of `C[C@@H]1O[C@@H](O[C@H]2[C@@H]3C=CO[C@@H](O[C@@H]4O[C@H](CO)[C@@H](O)[C@H](O)[C@H]4O)[C@@H]3[C@@]3(CO)O[C@@H]23)[C@H](OC(=O)/C=C/c2ccccc2)[C@H](O)[C@H]1O`, the Potency entry in assay [1] and in assay [2] was “inactive” in each case.

Take `C=C1CCC2C(C)(C(=O)O)CCCC2(C)C1CC/C(C)=C\CO` (stereo unspecified): the Potency result in assay [1] and in [2] was “inactive” in each case.

In the case of `CC(=O)O[C@H]1C[C@@](O)(C(C)C)C2[C@@H](OC(=O)c3ccc(O)cc3)C[C@@]3(C)O[C@H]3C[C@]21C` (stereo partly specified), the Potency result in [1] and in assay [2] was “inactive” each time.

For `CCCC1=CC2=C(CO1)C(=O)C(C)(OC(=O)c1c(C)cc(OC)cc1O)C(O)C2` (stereo unspecified), the Potency entry in assay [1] and in [2] was “inactive” in each case.

`COCC1OC(OC(C)(C)C2CCC3(C)C=C(C4CCC5C4(C)CC(O)C4OC(C(C)(C)OC6OC(CO)C(O)C(O)C6NC(C)=O)CCC45C)CCC3O2)C(NC(C)=O)C(O)C1O` (stereo unspecified): the Potency result in assay [1] and in [2] was “inactive” in each case.

As to `CC(C)=C[C@@H]1[C@H](CO[C@@H]2O[C@H](CO)[C@@H](O)[C@H](O)[C@H]2O)C1(C)C`, the Potency result in assay [1] and in [2] was “inactive” in each case.

As to `CC(C)(O)C1CCC2(C)C3C(O)C4C(C13)C42CO` (stereo unspecified), the Potency entry in assay [1] and in [2] was “inactive” throughout.

Turning to `CC1(C)C[C@H](O)C[C@@]2(C)[C@H]1[C@H](O)C=C1COC(=O)[C@@]12O`, the Potency result in assay [1] and in [2] was “inactive” throughout.

Regarding `CC(C)(O)c1ccc2c(c1)C(=O)C[C@H]1[C@](C)(C(=O)O)CCC[C@]21C`, the Potency entry in assay [1] and in assay [2] was “inactive” in each case.

In the case of `C=C1CO[C@@]2(O[C@H]3CC4C5CC=C6C[C@@H](O)C[C@@H](O[C@@H]7OC[C@H](O)[C@H](O[C@@H]8OC[C@@H](O)[C@H](O)[C@H]8O)[C@H]7O[C@@H]7O[C@@H](C)[C@H](OC(C)=O)[C@@H](OC(C)=O)[C@H]7OC(C)=O)[C@]6(C)C5CC[C@]4(C)[C@@H]3[C@@H]2C)[C@@H](O)[C@H]1OC1OC(C)C(O)C(O)C1O` (stereo partly specified), the results for the activity change, negative = inhibition in assay [1] and in assay [2] were 8.25% [at 11.2 µM] and -6.16% [at 11.2 µM], respectively.

Regarding `Cc1cc(Nc2nc(NC(C)c3ncc(F)cn3)ncc2Cl)n[nH]1` (stereo unspecified), the Potency result in assay [1] and in assay [2] was “inactive” each time.

`O=C(Nc1ccccc1-c1cn2c(CN3CCNCC3)csc2n1)c1ccc2ccccc2n1`: the Potency result in assay [1] and in assay [2] was “inactive” in each case.

In the case of `CCC(CC)C(=O)Nc1sc2c(c1C#N)CCC(C(C)(C)CC)C2` (stereo unspecified), the Potency entry in assay [1] and in [2] was “inactive” in each case.

Consider `COc1cc(/C=C2\CCCN([C@@H](C)c3ccc(F)cc3)C2=O)ccc1-n1cnc(C)c1`, for which the Potency entry in assay [1] and in assay [2] was “inactive” each time.

The viability is the share of living cells, or the viability signal relative to a control. For the compound `Cc1ccccc1C(=O)Nc1ccc(C(=O)N2CCCC(O)c3cc(Cl)ccc32)c(C)c1` (stereo unspecified), the Potency entry in assay [1], in assay [2], in assay [4], in [5], in assay [6] and in [7] was “inactive” each time. Besides, the viability in assay [3] is 88.6%.

Regarding `COc1ccc(CCN2CCN(CCCc3ccccc3)CC2)cc1OC`, the Potency result in assay [1], in assay [2], in assay [4], in assay [5], in assay [8] and in assay [6] was “inactive” throughout. Also, in assay [7], the Potency entry is “inactive”. Further, the Potency in assay [3] was 18.6 µM (active).

As for `COc1cc(-c2cccc(O)c2)cc2c1OCO2`, the Potency entry in assay [1] and in assay [2] was “inactive” each time.

`CC[C@@](C)(Nc1ccnc(-c2c[nH]c3ncccc23)n1)C(=O)NCC(F)(F)F`: the Potency result in assay [1] and in [2] was “inactive” in each case. The figures for the Potency in [9], in [5] and in assay [8] were 14.8 µM (active), 14.8 µM (active) and 6.61 µM (active), respectively.
